Key:
[1] = target: BDNF/NT-3 growth factors receptor (Homo sapiens) (UniProt Q16620); details: at 10 µM
[2] = target: T1, Tyrosine-protein kinase TXK (Homo sapiens) (UniProt P42681); details: at 1 µM
T1 sequence (whole entry): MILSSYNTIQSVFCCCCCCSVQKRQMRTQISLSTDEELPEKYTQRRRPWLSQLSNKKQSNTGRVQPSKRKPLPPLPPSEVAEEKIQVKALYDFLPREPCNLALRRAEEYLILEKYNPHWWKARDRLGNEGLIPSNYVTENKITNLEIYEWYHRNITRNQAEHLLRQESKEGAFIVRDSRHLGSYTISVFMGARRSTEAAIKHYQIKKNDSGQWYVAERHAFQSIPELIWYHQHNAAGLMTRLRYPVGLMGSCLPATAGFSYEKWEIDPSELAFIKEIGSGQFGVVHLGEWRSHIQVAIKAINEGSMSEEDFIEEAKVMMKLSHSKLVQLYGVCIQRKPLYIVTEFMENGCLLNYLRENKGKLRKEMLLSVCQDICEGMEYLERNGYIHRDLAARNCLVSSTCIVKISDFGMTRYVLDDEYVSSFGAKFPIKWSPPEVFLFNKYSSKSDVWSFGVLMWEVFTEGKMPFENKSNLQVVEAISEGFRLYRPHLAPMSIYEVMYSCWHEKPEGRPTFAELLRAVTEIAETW

[3] = target: T1, Tyrosine-protein kinase TXK (Homo sapiens); details: at 10 µM
[4] = target: T2, Serine/threonine-protein kinase ULK2 (Homo sapiens) (UniProt Q8IYT8); details: at 1 µM
T2 sequence (whole entry): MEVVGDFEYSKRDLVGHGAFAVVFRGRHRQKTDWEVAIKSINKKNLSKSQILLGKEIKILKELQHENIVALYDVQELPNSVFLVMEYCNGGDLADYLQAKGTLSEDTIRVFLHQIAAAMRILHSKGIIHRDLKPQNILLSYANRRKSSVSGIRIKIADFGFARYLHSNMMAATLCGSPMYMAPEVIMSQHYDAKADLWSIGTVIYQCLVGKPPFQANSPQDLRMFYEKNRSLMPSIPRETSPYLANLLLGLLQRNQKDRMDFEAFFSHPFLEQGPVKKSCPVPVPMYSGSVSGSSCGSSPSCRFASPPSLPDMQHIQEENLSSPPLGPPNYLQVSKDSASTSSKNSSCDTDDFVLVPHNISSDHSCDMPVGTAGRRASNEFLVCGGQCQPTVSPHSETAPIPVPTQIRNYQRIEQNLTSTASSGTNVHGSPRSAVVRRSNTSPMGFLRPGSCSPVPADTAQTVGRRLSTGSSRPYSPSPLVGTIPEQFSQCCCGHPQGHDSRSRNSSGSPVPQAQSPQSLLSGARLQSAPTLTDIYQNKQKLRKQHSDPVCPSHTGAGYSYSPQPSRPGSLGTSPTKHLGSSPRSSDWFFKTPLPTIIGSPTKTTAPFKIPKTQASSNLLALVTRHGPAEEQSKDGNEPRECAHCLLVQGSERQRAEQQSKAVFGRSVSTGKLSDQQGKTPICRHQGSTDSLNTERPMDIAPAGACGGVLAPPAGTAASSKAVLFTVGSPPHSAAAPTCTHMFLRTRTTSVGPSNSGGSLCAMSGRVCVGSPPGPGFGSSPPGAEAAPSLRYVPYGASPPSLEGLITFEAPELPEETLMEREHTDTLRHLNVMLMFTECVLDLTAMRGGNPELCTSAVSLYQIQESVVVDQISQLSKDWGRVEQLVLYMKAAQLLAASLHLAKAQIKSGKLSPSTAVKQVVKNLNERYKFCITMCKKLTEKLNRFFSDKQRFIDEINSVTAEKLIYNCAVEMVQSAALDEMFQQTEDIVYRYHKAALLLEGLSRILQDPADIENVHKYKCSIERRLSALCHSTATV

[5] = target: T2, Serine/threonine-protein kinase ULK2 (Homo sapiens); details: at 10 µM
[6] = target: T3, Serine/threonine-protein kinase ULK3 (Homo sapiens) (UniProt Q6PHR2); details: at 1 µM
T3 sequence (whole entry): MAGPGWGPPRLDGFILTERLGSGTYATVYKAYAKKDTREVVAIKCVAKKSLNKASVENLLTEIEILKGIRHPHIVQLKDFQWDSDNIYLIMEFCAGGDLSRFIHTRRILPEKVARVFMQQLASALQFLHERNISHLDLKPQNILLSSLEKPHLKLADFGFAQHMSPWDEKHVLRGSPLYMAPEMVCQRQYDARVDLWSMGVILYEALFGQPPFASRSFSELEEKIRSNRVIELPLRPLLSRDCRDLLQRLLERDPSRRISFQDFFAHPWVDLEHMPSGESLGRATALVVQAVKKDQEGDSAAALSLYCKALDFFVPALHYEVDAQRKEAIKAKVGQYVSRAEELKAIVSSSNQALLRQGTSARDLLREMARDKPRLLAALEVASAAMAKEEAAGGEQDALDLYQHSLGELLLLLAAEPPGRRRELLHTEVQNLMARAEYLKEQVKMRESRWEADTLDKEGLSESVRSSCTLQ

[7] = target: T3, Serine/threonine-protein kinase ULK3 (Homo sapiens); details: at 10 µM
[8] = target: Serine/threonine-protein kinase VRK2 (Homo sapiens) (UniProt Q86Y07); details: at 1 µM
[9] = target: Serine/threonine-protein kinase VRK2 (Homo sapiens) (UniProt Q86Y07); details: at 10 µM
[10] = target: Serine/threonine-protein kinase WNK2 (Homo sapiens) (UniProt Q9Y3S1); details: at 1 µM;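 also: residual WNK2 kinase activity expressed as percent of uninhibited control, assayed in MOPS buffer at pH 7.0 containing EDTA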
Chain of Serine/threonine-protein kinase WNK2 (Homo sapiens) (Q9Y3S1 whole entry): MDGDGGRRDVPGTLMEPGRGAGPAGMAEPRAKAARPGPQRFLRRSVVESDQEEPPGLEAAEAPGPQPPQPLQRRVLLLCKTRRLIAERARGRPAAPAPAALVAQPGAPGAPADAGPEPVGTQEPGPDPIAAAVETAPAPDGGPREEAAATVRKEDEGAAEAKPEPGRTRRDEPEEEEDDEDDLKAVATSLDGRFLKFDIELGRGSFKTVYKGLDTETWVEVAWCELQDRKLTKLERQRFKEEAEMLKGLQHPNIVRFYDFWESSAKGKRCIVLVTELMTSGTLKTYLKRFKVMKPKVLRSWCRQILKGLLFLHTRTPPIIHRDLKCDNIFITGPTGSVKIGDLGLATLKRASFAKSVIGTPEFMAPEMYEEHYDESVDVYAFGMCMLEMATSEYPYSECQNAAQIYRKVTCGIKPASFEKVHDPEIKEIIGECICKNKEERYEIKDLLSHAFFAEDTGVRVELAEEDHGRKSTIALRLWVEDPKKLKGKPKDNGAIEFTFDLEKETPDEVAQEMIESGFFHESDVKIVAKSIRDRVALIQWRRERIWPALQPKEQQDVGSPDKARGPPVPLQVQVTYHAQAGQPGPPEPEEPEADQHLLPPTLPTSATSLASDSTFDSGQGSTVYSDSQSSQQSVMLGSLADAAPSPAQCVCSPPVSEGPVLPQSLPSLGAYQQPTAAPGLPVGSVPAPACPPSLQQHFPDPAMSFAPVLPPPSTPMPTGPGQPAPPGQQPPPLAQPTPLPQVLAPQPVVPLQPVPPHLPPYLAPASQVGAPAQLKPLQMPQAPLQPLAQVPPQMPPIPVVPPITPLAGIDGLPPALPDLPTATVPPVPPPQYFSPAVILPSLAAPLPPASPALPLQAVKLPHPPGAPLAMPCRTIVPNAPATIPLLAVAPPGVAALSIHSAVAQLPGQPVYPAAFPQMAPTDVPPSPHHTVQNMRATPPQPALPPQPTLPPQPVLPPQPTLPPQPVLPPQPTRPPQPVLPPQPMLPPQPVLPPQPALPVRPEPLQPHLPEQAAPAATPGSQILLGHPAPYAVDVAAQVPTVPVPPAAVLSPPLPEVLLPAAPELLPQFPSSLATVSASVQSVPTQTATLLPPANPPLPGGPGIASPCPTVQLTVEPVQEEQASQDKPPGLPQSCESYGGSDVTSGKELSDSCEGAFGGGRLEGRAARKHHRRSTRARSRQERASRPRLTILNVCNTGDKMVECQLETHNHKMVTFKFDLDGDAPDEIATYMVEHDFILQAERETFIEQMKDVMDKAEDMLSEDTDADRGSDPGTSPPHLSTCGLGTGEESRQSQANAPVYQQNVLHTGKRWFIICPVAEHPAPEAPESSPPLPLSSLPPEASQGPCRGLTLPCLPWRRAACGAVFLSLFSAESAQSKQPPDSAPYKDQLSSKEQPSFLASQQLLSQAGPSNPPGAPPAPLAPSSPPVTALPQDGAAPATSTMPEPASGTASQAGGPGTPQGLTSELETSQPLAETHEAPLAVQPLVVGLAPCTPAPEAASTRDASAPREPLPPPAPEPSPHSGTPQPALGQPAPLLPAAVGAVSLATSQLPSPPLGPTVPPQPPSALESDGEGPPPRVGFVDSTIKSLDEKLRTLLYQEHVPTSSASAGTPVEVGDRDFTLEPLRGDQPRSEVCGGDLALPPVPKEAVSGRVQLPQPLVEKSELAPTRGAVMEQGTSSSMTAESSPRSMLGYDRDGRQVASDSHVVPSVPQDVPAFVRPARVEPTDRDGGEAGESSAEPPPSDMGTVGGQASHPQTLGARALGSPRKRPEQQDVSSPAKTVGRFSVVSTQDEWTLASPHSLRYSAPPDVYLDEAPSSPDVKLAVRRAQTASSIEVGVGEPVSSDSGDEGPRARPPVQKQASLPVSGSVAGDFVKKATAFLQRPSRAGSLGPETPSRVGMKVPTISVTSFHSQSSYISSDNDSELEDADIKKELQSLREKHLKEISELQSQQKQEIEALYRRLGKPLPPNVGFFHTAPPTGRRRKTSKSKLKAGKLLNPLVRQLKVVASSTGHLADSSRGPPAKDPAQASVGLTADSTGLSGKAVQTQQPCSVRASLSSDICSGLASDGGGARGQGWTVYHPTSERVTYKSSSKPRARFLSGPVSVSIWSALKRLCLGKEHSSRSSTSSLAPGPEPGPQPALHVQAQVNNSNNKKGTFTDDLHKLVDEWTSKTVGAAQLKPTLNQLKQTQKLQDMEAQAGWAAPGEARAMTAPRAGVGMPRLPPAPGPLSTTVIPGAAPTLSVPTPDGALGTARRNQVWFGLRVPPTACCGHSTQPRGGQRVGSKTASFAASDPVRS

Chain of Serine/threonine-protein kinase VRK2 (Homo sapiens) (Q86Y07 whole entry): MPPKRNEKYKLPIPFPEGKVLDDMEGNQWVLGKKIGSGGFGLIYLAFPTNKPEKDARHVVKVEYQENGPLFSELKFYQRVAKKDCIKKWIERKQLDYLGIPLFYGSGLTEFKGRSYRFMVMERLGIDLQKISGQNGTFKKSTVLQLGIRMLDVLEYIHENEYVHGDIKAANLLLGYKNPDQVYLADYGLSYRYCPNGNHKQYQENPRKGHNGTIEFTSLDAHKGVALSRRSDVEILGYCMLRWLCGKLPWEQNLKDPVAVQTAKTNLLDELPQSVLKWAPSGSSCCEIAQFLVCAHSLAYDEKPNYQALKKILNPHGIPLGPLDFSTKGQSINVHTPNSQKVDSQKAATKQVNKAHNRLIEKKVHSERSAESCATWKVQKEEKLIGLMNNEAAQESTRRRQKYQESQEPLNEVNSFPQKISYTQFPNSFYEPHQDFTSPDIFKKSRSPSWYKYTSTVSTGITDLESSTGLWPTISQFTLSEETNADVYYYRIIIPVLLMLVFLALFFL
Chain of BDNF/NT-3 growth factors receptor (Homo sapiens) (Q16620 32-822 limits assumed): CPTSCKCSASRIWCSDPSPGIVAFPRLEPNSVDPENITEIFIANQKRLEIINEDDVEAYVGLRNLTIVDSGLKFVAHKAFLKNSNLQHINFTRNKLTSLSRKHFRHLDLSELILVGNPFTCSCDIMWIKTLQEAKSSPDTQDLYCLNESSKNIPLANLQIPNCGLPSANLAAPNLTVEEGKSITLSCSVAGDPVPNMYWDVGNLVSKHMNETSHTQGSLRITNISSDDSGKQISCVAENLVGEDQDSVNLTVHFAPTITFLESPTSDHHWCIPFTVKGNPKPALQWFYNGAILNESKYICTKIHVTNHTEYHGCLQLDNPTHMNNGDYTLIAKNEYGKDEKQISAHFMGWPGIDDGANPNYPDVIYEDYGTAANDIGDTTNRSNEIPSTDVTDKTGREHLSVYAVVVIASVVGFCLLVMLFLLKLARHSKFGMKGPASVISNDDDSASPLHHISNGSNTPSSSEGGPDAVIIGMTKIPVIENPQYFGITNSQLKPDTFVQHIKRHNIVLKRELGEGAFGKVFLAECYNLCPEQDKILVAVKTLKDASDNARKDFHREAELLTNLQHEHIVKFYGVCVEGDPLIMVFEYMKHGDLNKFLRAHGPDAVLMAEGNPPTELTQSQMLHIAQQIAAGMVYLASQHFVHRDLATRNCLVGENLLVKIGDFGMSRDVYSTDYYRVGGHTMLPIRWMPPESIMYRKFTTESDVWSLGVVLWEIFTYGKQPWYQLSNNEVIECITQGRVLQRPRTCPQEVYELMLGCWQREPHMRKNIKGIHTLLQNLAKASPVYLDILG

SMILES	residual activity [1]	residual activity [2]	residual activity [3]	residual activity [4]	residual activity [5]	residual activity [6]	residual activity [7]	residual activity [8]	residual activity [9]	residual activity [10]
CC(C)n1cnc2/c(=N/c3cccc(Cl)c3)nc(NCCO)[nH]c21	2%	68%	37%	68%	31%	42%	11%	71% (inactive)	19%	90% (inactive)
O=C1NC(=O)c2cc(Nc3ccc(F)cc3)c(Nc3ccc(F)cc3)cc21	88%	79%	27%	107%	89%	107%	81%	99% (inactive)	86%	82% (inactive)
COc1cc2ncnc(Nc3ccc(O)c(Br)c3)c2cc1OC	87%	81%	46%	89%	76%	91%	50%	83% (inactive)	56%	96% (inactive)
O=C1NC(=O)/C(=C/c2ccc3c(c2)OC(F)(F)O3)S1	24%	109%	104%	106%	97%	105%	89%	112% (inactive)	97%	114% (inactive)
Nc1n[nH]c2nnc(-c3c(-c4ccccc4)nn4ccccc34)cc12	52%	77%	60%	95%	96%	92%	87%	89% (inactive)	68%	88% (inactive)
Nc1ccc2ncnc(NCCc3ccc(Oc4ccccc4)cc3)c2c1	58%	80%	61%	121%	108%	103%	87%	106% (inactive)	95%	110% (inactive)
Oc1n[nH]c2nnc(-c3c(-c4ccccc4)nn4ccccc34)cc12	84%	73%	67%	91%	91%	92%	95%	89% (inactive)	82%	93% (inactive)
O=C(Nc1cccc(Nc2cc(Nc3cccc(C(F)(F)F)c3)ncn2)c1)C1CC1	37%	109%	69%	103%	103%	110%	94%	107% (inactive)	77%	103% (inactive)
Cc1nc(-c2ccccc2)c(-c2ccncc2)o1	53%	86%	88%	118%	112%	104%	104%	109% (inactive)	103%	117% (inactive)
COc1ccc(S(=O)(=O)N(CCO)c2ccccc2CN(C)C/C=C/c2ccc(Cl)cc2)cc1	61%	94%	67%	113%	94%	93%	95%	102% (inactive)	80%	100% (inactive)
NC(=O)c1ccc2[nH]c(-c3ccc(Oc4ccc(Cl)cc4)cc3)nc2c1	101%	96%	92%	97%	93%	90%	87%	88% (inactive)	82%	90% (inactive)
CC(=O)O/N=C1\C(=C2\C(=O)Nc3cc(Br)ccc32)Nc2ccccc21	1%	74%	19%	93%	101%	95%	66%	99% (inactive)	97%	104% (inactive)
Cc1cc2ncc(-c3ccccc3)nc2cc1C	53%	90%	84%	104%	88%	107%	96%	105% (inactive)	96%	99% (inactive)
O=C1Nc2ccccc2/C1=C1/Nc2ccccc2/C1=N\OCCC(O)CO (stereo not given)	0%	31%	3%	98%	74%	27%	5%	69% (inactive)	26%	71% (inactive)
COc1ccc(CNc2nc(N(CCO)CCO)nc3c2ncn3C(C)C)cc1	96%	87%	89%	97%	97%	81%	82%	79% (inactive)	46%	88% (inactive)
O=C1NC(=O)c2c1c1c3ccccc3[nH]c1c1[nH]c3cc(Br)ccc3c21	42%	89%	72%	108%	95%	88%	86%	95% (inactive)	90%	96% (inactive)
N#CCCc1ccc2c(c1)-c1[nH]c3ccc([N+](=O)[O-])cc3c1CC(=O)N2	65%	26%	9%	47%	21%	33%	6%			

SMILES	residual activity [1]	residual activity [2]	residual activity [3]	residual activity [4]	residual activity [5]	residual activity [6]	residual activity [7]	residual activity [8]	residual activity [9]	residual activity [10]
COc1cccc(-c2cc(=O)c3ccccc3o2)c1N	87%	77%	73%	117%	108%	100%	105%	99% (inactive)	96%	104% (inactive)
COc1cc2ncnc(Nc3ccc(NC(=O)c4ccccc4)cc3)c2cc1OC	21%	95%	82%	108%	104%	99%	69%	110% (inactive)	55%	52% (inactive)
Cc1ccc(NC2=CC(=O)c3sc(C)nc3C2=O)cc1	93%	80%	83%	101%	100%	96%	100%	89% (inactive)	88%	88% (inactive)
Cc1nc2cc3nc(-c4cccs4)cnc3cc2n1C	45%	108%	75%	108%	107%	106%	85%	111% (inactive)	84%	117% (inactive)
COc1cc2ncnc(Nc3ccc(Oc4ccccc4)cc3)c2cc1OC	147%	56%	34%	109%	95%	96%	79%	99% (inactive)	73%	92% (inactive)
CC(=O)c1ccc(N2CCOCC2)cc1O	108%	85%	86%	106%	90%	106%	90%	107% (inactive)	96%	
CO[C@H]1[C@@H](OC)C[C@H](C)[C@@H](OC)C2=CC(=O)C=C(NC(=O)/C(C)=C/C=C/[C@H](OC)[C@@H](OC(N)=O)/C(C)=C/[C@@H]1C)C2=O	99%	89%	103%	100%	95%	88%	92%	108% (inactive)	96%	100% (inactive)
O=c1cc(-c2cccc3c2Sc2ccccc2S3)oc(N2CCOCC2)c1	76%	91%	91%	107%	101%	94%	96%	97% (inactive)	97%	103% (inactive)
O=C1Nc2cc(Br)ccc2/C1=C1/Nc2ccccc2/C1=N\O	-1%	13%	23%	102%	98%	55%	16%	94% (inactive)	90%	89% (inactive)
O=Nc1c(-c2c(O)[nH]c3ccccc23)[nH]c2ccccc12	0%	45%	11%	93%	59%	55%	12%	71% (inactive)	28%	90% (inactive)
Oc1c2ccccc2c2c3c(cccc13)N=N2	5%	58%	23%	90%	45%	73%	43%	78% (inactive)	36%	79% (inactive)
CC[n+]1c(/C=C/N(C)c2ccccc2)n(-c2ccccc2)c2ccc(-c3nc4ccccc4s3)cc21	61%	83%	51%	110%	104%	112%	97%	110% (inactive)	99%	96% (inactive)
Oc1ccc(Nc2nc(-c3ccc(Cl)cc3)cs2)cc1	78%	97%	79%	118%	105%	96%	102%	98% (inactive)	102%	117% (inactive)
Cn1cnc2cc3c(Nc4cccc(Br)c4)ncnc3cc21	68%	89%	60%	106%	99%	112%	74%	98% (inactive)	95%	105% (inactive)
CNc1cc2c(Nc3cccc(Br)c3)ncnc2cn1	21%	98%	64%	103%	95%	103%	70%	99% (inactive)	91%	105% (inactive)
Nc1nc(Nc2ccc(S(N)(=O)=O)cc2)nn1C(=S)Nc1c(F)cccc1F	0%	71%	32%	4%	0%	0%	1%	84% (inactive)	37%	
